# Shown are actives, neighbours in structure and some others; about 3.1% of the full set was active somewhere.
# D3 ag = D3 dopamine receptor (human) agonism; P35462; D3R DiscoveRx beta-arrestin cells, luminescence, 90 min; max activation, %; hit rate 0.58% among 410,000; AID 652048; in the data active = max activation above about 30%; also: 0% is about no effect
# Target sequence (P35462 whole entry, looked up): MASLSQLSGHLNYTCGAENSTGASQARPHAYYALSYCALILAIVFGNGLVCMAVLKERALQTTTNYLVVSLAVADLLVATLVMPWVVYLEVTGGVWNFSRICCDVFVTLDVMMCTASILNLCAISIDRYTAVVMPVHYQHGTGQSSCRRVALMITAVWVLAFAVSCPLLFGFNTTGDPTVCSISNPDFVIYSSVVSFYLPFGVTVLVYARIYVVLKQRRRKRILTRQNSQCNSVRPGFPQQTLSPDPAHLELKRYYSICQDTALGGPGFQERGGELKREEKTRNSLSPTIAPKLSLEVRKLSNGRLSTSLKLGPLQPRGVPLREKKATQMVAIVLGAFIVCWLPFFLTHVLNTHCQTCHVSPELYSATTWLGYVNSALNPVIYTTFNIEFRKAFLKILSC
#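 Agonist-mode cell screen: cells plated at 1500/well and incubated overnight at 37 °C, then exposed to library compounds for 90 min at 37 °C. Detection reagent was added for 30–60 min at room temperature, and luminescence was read.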
# uPA generation = blocks generation of uPA at the cell surface; cell surface uPA generation assay, qHTS; Potency, µM (titrated, usually from 38.3 µM), inactives show at the top dose activity change, negative = inhibition, most hits filed as inhibitors; hit rate 0.31% among 330,000; AID 540303; active = well fitted inhibition curve with a large enough effect; inconclusive = small, poorly fitted or top-dose-only effect; inactive = no such curve, though single readings can be large or run the other way; tested in mouse RAW 264.7 cells; also: potency is read from the fitted curve at half-maximal effect; % is scaled to controls: 0 for no effect and ±100 for the full control effect; nearly all actives have a fitted effect of over 55% in size
# D3 antag = antagonists of human D3 dopamine receptor; P35462; AID 652054; hit rate 2.5% among 360,000; max response, negative = inhibition, %; D3R cells, DiscoveRx beta-arrestin luminescence, antagonist mode; stronger effect = lower value; in the data active = max response below about -50%; inconclusive = no clear call, values can overlap the other calls; also: % is scaled to controls: 0 for no effect and ±100 for the full control effect
#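 Cells plated overnight at 1500 cells/well, then exposed to library compounds with dopamine controls for 90 minutes at 37 degrees C. DiscoveRx reagent added for 30–60 minutes at room temperature; luminescence read, quantitative HTS format.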
# RGS4 inhibitor = inhibitors of human regulator of G protein signaling 4; P49798; Potency, µM (highest dose often 114 µM), without a hit: top-dose activity change, negative = inhibition, hits mostly inhibitors; AID 504845; hit rate 0.039% among 390,000; Transcreener GDP fluorescence polarization, RGS4-accelerated GTP hydrolysis; active = well fitted inhibition curve with a large enough effect; inconclusive = small, poorly fitted or top-dose-only effect; inactive = no such curve, though single readings can be large or run the other way; also: potency is read from the fitted curve at half-maximal effect; % is scaled to controls: 0 for no effect and ±100 for the full control effect; nearly all actives have a fitted effect of over 75% in size
# Target sequence (P49798 whole entry, looked up): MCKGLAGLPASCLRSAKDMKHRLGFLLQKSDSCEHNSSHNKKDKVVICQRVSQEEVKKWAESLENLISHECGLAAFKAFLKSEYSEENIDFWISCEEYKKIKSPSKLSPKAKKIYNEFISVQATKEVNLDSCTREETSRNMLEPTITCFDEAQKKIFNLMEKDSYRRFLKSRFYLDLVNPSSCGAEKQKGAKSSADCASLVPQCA
#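 MLSMR compounds (23 nl, pin-transferred) preincubated 10 min at room temperature with a 500nM (2x) first reagent, then RGS4 at 900nM (2x) plus Transcreener GDP mix added; fluorescence polarization (620/688 nm) read before and after 90 min at 30 °C.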
# * marks the source's active call; other numbers are inactive results; ? = inconclusive; nt = not tested or not shown; ! = not confirmed by another sample; [ ] = remark or other dose.
SMILES,D3 ag,uPA generation,D3 antag,RGS4 inhibitor
O=C(CCN1C(=O)/C(=C\c2cccs2)SC1=S)Nc1nccs1,13,-1%,-52*,-13%
CSc1nc(SCC(N)=O)c2c3c(sc2n1)CN(C)CC3,-12,-5%,-54*,26%
COc1ccc(-c2cc(=O)c3cc(C)ccc3[nH]2)cc1,-38,?,-22,9%
Cc1cccc(NC(=S)NC2CC3CCCC(C2)N3Cc2cccs2)c1 (configuration not stated),-29,?,-87*,9%
COc1ccc(OC)c(CNC(=O)c2cc(S(=O)(=O)N3CCC(C)CC3)cn2C)c1,1,nt,nt,14%
Cn1cc(CN2CCCC(C(=O)Nc3cccc(-c4cc5ccccc5[nH]4)c3)C2)cn1 (configuration not stated),-7,-4%,-68*,-8%
CCOC(=O)Cc1csc(NC(=O)Cn2cnc3c2c(=O)n(C)c(=O)n3C)n1,-9,1%,-16,?
O=C(C1CCN(c2ncnc3c2nc2n3CCCCC2)CC1)N1CCN(c2ccccc2F)CC1,62*!,17%,22,7%
COC(=O)C1CCN(CCCOc2ccc(CN3CCN(c4ccc([N+](=O)[O-])cc4)CC3)cc2)CC1,32*,6%,?,71%
CCCCN=Cc1c(C)[nH]n(-c2ccccc2)c1=S,-4,4%,-10,-24%
CN1CCc2c(sc3c2C(=O)NC(c2ccco2)N3)C1 (configuration not stated),-25,nt,17,12%
O=c1[nH]c(=S)[nH]c(-c2ccccc2)c1Cc1c(O)ccc2ccccc12,nt,nt,nt,2.1µM*
Cc1ccc(S(=O)(=O)Nc2cccc(C(=O)NC3CCN(Cc4ccccc4)CC3)c2)cc1F,-29,?,-23,9%
Cc1ccccc1OCCCC(=O)NCc1ccco1,2,8%,-123*,-17%
S=c1[nH]nc(Nc2ccc(Cl)cc2)s1,-3,10%,102,-20%
O=C(c1cccc(Cl)c1)N1c2ncnn2C2(CCCCC2)[C@@H]2CCCC[C@@H]21,-3,nt,nt,4%
O.O=C([O-])CC([S-])C(=O)[O-].[Au+].[Na+].[Na+] (configuration not stated),-17,nt,nt,nt
COC(=O)CS(=O)(=O)c1nnc([C@H](Cc2ccccc2)NC(=O)OC(C)(C)C)o1,6,-10%,-4,?
C=CCNC(=S)NNC(=O)c1cccn(Cc2ccc(Cl)cc2Cl)c1=O,-12,0%,-73*,-34%
C=C1CC(COc2ccc3c(C)c(Cl)c(=O)oc3c2)(c2ccccc2)OC1=O (configuration not stated),-24,25%,-99*,?
CC1(C)N=C(N)N=C(N)N1c1ccc(Cl)cc1,0,nt,nt,nt
Cc1ccc(C)c(OCC(O)CN2CCC(Cc3ccccc3)CC2)c1 (configuration not stated),-9,0%,-7,13%
COc1cccc(N2CCN(Cc3ccco3)CC2)c1,0,3%,-6,-12%
COc1ccc(-c2sc3cc4c(cc3c2C#Cc2cncn2C)OCO4)cc1,-5,5%,-1,6%
Cc1ncc(CO)c(/C=N/NC(=O)c2cc3c(s2)CCCC3)c1O,-3,6.3µM*,-7,-6%[56.9 µM]
SMILES,D3 ag,uPA generation,D3 antag,RGS4 inhibitor
Oc1ccccc1N1CCN(CC(O)COCc2ccccc2Cl)CC1 (configuration not stated),29,7%,-53*,16%
Cc1cccc(CNC(=O)c2ccc3c(c2)N(C)C(=O)C2CCCCN32)c1 (configuration not stated),-9,nt,nt,12%
O=C(NC1CCN(Cc2ccccc2)CC1)c1ccccc1Cl,-6,12%,?,-7%
COc1cc(C(=O)NC(CCSC)C(=O)Nc2ccc(N3CCOCC3)cc2)cc(OC)c1OC (configuration not stated),-4,nt,-73*,nt
Cc1cc(C(=O)Nc2ccccn2)no1,33*,nt,15,13%
CCc1ccc(NC(=O)CCS(=O)(=O)c2ccc3c(c2)oc(=O)n3C)cc1,5,nt,nt,-2%
COc1cc(C=C2C(=O)c3ccccc3C2=O)ccc1O,8,6%,-77*,14%
O=C1N/C(=N/N=C/c2ccc(F)cc2)SC1c1ccccc1 (configuration not stated),-1,-1%,-4,2%
COc1c(Br)cc(Br)cc1/C=N/NC(=O)c1ccncc1,-9,4%,-80*,1%
CCn1c(C(=O)N2CCCC(C(=O)N3CCN(c4ccccc4)CC3)C2)cc2sccc21 (configuration not stated),-4,nt,nt,15%
Cc1ccc(S(=O)(=O)Nc2cc(C(=O)NCCN(C)C)ccc2N2CCCCC2)cc1,-20,-9%,-64*,10%
Cc1ccc([N+](=O)[O-])c(OCCN2CCNCC2)c1,27,15%,-62*,-27%
CC(O)(c1ccccc1)c1nc(-c2cc3ccccc3o2)cs1 (configuration not stated),-11,nt,-58*,nt
CCCCNc1c(-c2ccc(SC3CCCCC3)cc2)nc2ccccn12,72*!,?,83,18%
Cc1nc(NCCc2ccc(F)cc2)c2nnn(Cc3ccccc3)c2n1,5,0%,0,-21%[56.9 µM]
O=C(CSc1nc2ccccc2o1)N/N=C/c1ccc(O)c(O)c1,5,6.3µM*,-21,-3%
Cn1nc(-c2ccccc2)c(-c2ccccc2)c(C(=O)Nc2ccccc2C(N)=O)c1=O,-1,nt,nt,-14%
Cc1ccc(CN2C(=O)C(=O)c3cc(C)ccc32)cc1,-11,?,-54*,-34%
COc1ccc(NC(=O)CSc2nc3c(cc2C#N)CN(C)CC3)cc1,-8,-5%,-17,-14%
CCCCOC(=O)c1ccc(NC(=O)Cn2nnc3sc4c(c3c2=O)CCCC4)cc1,-12,nt,nt,16%
COc1ccc2nc(C)cc(N/N=C/c3cccc(OC)c3O)c2c1,-3,7%,0,?
O=C1CCN(CCc2ccccc2)CCN1[C@H](COc1ccccc1)c1ccccc1,-32,-4%,-3,-17%
CCOc1ccc(/C=C/c2nc(C#N)c(N3CCC(C)CC3)o2)cc1,-2,nt,nt,-11%
COc1ccccc1C(=O)Nc1ccnn1C1CCN(Cc2cn(C)c3ccccc23)CC1,2,10µM*,2,-1%
CN(c1ccccc1)S(=O)(=O)c1ccc2ccccc2c1,-4,6%,8,-31%
SMILES,D3 ag,uPA generation,D3 antag,RGS4 inhibitor
COc1ccc(C(=O)[C@H]2[C@H]3C(=O)N(c4ccccc4)C(=O)[C@H]3C3C=CC=NN32)cc1 (some centres not stated),68*,-2%,-11,-17%
CCOC(=O)c1cc(-c2ccccc2)n(CC(=O)Nc2ccc(OC)cc2OC)c1C,-16,nt,nt,4%
CCOC(=O)CC1(C)Sc2ccccc2N1S(=O)(=O)c1ccc(C)cc1 (configuration not stated),-6,nt,-5,nt
CC(C)CC(C(=O)NCC1CCN(Cc2ccc(F)cc2)CC1)N1Cc2ccccc2C1=O (configuration not stated),-16,nt,nt,-18%
Cc1cc(C(=O)N/N=C/c2ccc([N+](=O)[O-])cc2)c2ccccc2n1,-1,2.8µM*,-4,13%
CC(C)c1ccc(C2N=C(N)Nc3nc4ccccc4n32)cc1 (configuration not stated),-4,nt,nt,-22%
CCOC(=O)COc1ccc(/C=C/[N+](=O)[O-])c(OCC(=O)OCC)c1,1,nt,-5,?

# High-throughput results as filed in PubChem BioAssay.
